Source: PubChem BioAssay
Lamin A splicing: modulators of lamin A splicing. HeLa LMNA splicing GFP/RFP minigene ratio, 48 h. hit rate 0.01% among 200,000. Potency, µM (doses to about 46.1 µM), inactives show at the highest dose ratio change, negative = inhibition, actives largely listed as inhibitors; active = well fitted inhibition curve with a large enough effect in the signal ratio, with a control signal flat, not every such curve was filed as active; inconclusive = small, poorly fitted or top-dose-only effect, or effect the other way, or a change in a side signal; the % refers to the signal ratio; note: potency is the fitted concentration of half-maximal effect
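S3 HeLa stable clones carrying a lamin A-EGFP splicing minigene plus DsRed2 were seeded at 600 cells/well in Opti-MEM with 2% FBS, pin-dosed and incubated 48 h at 37°C. Acumen cytometry (488 nm) gave the GFP/RFP total-intensity ratio.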
HPGD block: HPGD (human) dehydrogenase inhibition; hit rate 4.3% among 150,000; Potency, µM, for the others: at the highest dose activity change, negative = inhibition, hits mostly inhibitors; purified HPGD, NADH fluorescence kinetic, PGE2 substrate; AID 894; P15428; note: potency is the fitted concentration of half-maximal effect
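NADH formation kinetics: reaction with 30 uM PGE2 and 1 mM NAD+ (final), 20 nM enzyme, Tris-HCl pH 8 with Tween 20, after 15 min compound preincubation at room temperature. Fluorescence change, last versus first of five reads.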
ALDH1A1 block: ALDH1A1 (human) enzyme inhibition. P00352. Purified ALDH1A1, NADH fluorescence, propionaldehyde substrate. Potency, µM (top dose mostly 75.3 µM), for the others: at the top dose activity, negative = inhibition, hits mostly inhibitors. hit rate 7.3% among 220,000. AID 1030;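 note: potency is the fitted concentration of half-maximal effect; plate controls were no enzyme wells and a reference inhibitor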
12-hLO inh: blocks human 12-lipoxygenase activity. P18054. purified 12-hLO, xylenol orange hydroperoxide absorbance. Potency, µM (doses to about 57.1 µM), inactives show at the highest dose activity change, negative = inhibition, actives largely listed as inhibitors. hit rate 0.12% among 150,000. AID 1452; active = well fitted inhibition curve with a large enough effect; inconclusive = small, poorly fitted or top-dose-only effect; note: potency is the fitted concentration of half-maximal effect; nearly all actives have a fitted effect of over 55% in size
Target sequence (P18054 whole entry, looked up): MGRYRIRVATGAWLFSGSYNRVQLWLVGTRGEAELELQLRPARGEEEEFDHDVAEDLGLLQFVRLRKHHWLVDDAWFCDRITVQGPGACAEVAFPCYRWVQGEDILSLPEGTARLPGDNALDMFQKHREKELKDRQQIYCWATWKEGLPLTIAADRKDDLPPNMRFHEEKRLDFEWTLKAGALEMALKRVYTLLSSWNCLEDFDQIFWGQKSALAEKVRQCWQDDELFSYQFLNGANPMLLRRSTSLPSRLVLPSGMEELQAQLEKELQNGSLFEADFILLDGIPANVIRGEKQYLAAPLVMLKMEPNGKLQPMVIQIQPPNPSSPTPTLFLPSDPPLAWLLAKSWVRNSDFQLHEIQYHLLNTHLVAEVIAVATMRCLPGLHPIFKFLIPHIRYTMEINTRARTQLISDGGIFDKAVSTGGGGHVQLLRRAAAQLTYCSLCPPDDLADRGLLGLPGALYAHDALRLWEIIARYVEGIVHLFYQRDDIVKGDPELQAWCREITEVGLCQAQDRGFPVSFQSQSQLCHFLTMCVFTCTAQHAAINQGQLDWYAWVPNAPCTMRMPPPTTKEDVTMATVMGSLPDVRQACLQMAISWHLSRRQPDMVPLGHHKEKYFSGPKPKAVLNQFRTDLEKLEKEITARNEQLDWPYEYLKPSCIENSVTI
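Hydroperoxide output read as Fe(III)-xylenol orange absorbance, 573-to-405 nm ratio, after 30 min reaction with 40 uM arachidonic acid. Enzyme: 150 nM purified human 12hLO, 15 min compound preincubation; 25 mM Hepes pH 7.0, room temperature.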
PNC assembly inh: perinucleolar compartment assembly inhibition. hit rate 3.1% among 140,000. PC3M PTB-GFP, PNC prevalence imaging, 16 h; stronger effect = lower value. activity change (PNC), negative = inhibition, % at 10 µM;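 active = readout at or below -70, meaning at least 70% loss of cells showing the perinucleolar compartment, a nuclear body marking cancer cells; inconclusive = readout between -30 and a set limit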;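 note: plate controls were DMSO wells for no effect and camptothecin positive control wells for full effect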
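Compounds are pinned in duplicate onto adhered PC3M cells stably expressing GFP-tagged PTB and incubated 16 h at 37 C. Cells are then fixed, nuclei stained with Hoechst, and PNC-positive cells counted.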
The depositor's hits bear a star; ? = inconclusive; . = not tested or not shown; [ ] = another dose, or the depositor's remark. A selection: hits, their analogues and other compounds. The true share with any hit is near 10%. Unless noted, calls come from the whole dose curve; as a rule, active = well fitted inhibition curve with a large enough effect (not every such curve was filed as active); inconclusive = small, poorly fitted or top-dose-only effect, or another doubt; inactive = no such curve, though single readings can be large or run the other way. Unless noted, % is set by controls: 0 for no effect and ±100 for the full control effect.

SMILES	Lamin A splicing	HPGD block	ALDH1A1 block	12-hLO inh	PNC assembly inh
CC1=NN(C(N)=S)C(C)(C)C1	.	.	5%	.	.
Cc1cc(C)c(S(=O)(=O)Nc2cccc(-c3cn4ccccc4n3)c2)c(C)c1	-4%[46 µM]	.	.	.	.
CCc1ccc2[nH]c(=O)c(CN(CCN3CCOCC3)C(=O)Nc3ccccc3F)cc2c1	-8%	-5%	-3%	0%	-86*
CN(C)c1ccc(C(CNC(=O)c2ccccc2Cl)N2CCCC2)cc1 (centres undefined)	-1%[46 µM]	.	.	.	.
Cc1cc(=O)[nH]c2nnc(SCc3ccc(F)cc3)n12	-2%[46 µM]	.	.	.	.
Cn1c(=O)c(CCc2ccccc2)nc2cnc(N3CCNCC3)nc21	.	?	?	7%	.
C/C(=N\NS(=O)(=O)c1ccc([N+](=O)[O-])cc1)c1ccc(NC(=O)c2ccco2)cc1	.	.	25µM*	.	.
COc1ccc(N2CCN(C(=S)Nc3cc(C)cc(C)c3)CC2)cc1	3%	-7%	-7%	-6%	-106*
Cc1ccc(S(=O)(=O)N(CCC#N)C2CCCCC2)c2nsnc12	?	-18%	?	-3%	93
O=C(CSc1nccn1Cc1ccc(Cl)cc1)Nc1nc2ccccc2s1	-6%[46 µM]	.	.	.	.
CN(C)c1nc(-c2ccccc2C(F)(F)F)nc2ccccc12	-5%	.	-6%	.	.
CCN(CCCNC(=O)c1c(C)cc(=O)oc1C)c1ccccc1	-11%	-19%	7.9µM*	27%	?
CC(C)CCn1nnnc1CN1CCN(C(c2ccccc2)c2ccccc2)CC1	15%[9.22 µM]	.	14µM*	.	.
Cc1cc(=O)oc2cc(OCC(=O)N3CC(C)OC(C)C3)ccc12 (centres undefined)	-4%	?	?	2%	-5
O=S(=O)(c1cccc(F)c1)N1CCN(C(=S)NCc2ccccc2)CC1	?	.	14µM*	.	.
Cc1cccc(NC(=O)Cn2c(O)c(N=NC(=O)c3ccncc3)c3ccccc32)c1	.	.	13µM*	.	.
COC(=O)NC(=S)N1CCOCC1	0%	-3%	?	-1%	-22
Cn1c(=O)c(-c2ccc(F)cc2)nc2cnc(N3CCOCC3)nc21	-8%	.	?	.	.
CCOc1ccccc1CNC(=O)c1cc2c(=O)n(Cc3ccccc3)ccc2nc1C	-15%[46 µM]	.	.	.	.
COc1cc(C2C=C(C34CC5CC(CC(C5)C3)C4)NC(=S)N2)cc(OC)c1OC (centres undefined)	-1%	-2%	1.1µM*	11µM*	-17
Cc1c(-c2cccc(NC(=O)Nc3ccccc3)c2)nc2ncccn12	15%[46 µM]	.	.	.	.
Cc1cc(C)c2c(=O)n(CC(=O)N3CCC(N4CCCCC4)CC3)sc2n1	1%	13µM*	13µM*	-11%	0
Cc1cccc(C(=O)c2c(N)sc3c2CCC(C)C3)c1 (centres undefined)	?	.	7.9µM*	-14%	-14
CCOC(=O)CNC(=O)O[C@H]1C(=O)c2ccc(OC)cc2O[C@@H]1c1ccc2c(c1)OCO2	.	-4%	4%	.	.
CCOc1ccc(-n2c(Cc3cc(=O)[nH]c(=O)[nH]3)nnc2SCC(=O)Nc2nnc(C)s2)cc1	-5%[46 µM]	.	4%	.	.
SMILES	Lamin A splicing	HPGD block	ALDH1A1 block	12-hLO inh	PNC assembly inh
COCCCn1c(SCC(=O)NCc2ccccc2)nc2ccccc2c1=O	-12%	-24%	4%	-4%	-100*
COc1ccc(C2NC(C(=O)O)Cc3c2[nH]c2ccccc32)cc1OC (centres undefined)	-12%	-23%	?	?	-98*
COc1ccccc1NC(=S)NC(=O)C1CC1	1%	-6%	3%	-1%	-7
O=C(/C=C/c1cccc([N+](=O)[O-])c1)c1ccccc1	.	-7%	-4%	5%	.
CCN(C(=O)CCc1nc(-c2ccccc2F)no1)c1cc(OC)ccc1OC	-13%	22µM*	?	-2%	6
COc1ccc(OCc2ccc(-c3nc(C#N)c(NC(C)c4ccccc4)o3)o2)cc1 (centres undefined)	13%[46 µM]	.	.	.	.
Cc1noc(C)c1-c1ccc2ncnc(N3CCC(C(=O)O)CC3)c2c1	-12%	.	?	.	.
CC(=O)Nc1ccc(S(=O)(=O)Nc2ccc(S(=O)(=O)N3CCCC3)cc2)cc1	-16%	2%	2.8µM*	0%	100
CC(C)S(=O)(=O)N1CCN(c2ccnc3cc(Cl)ccc23)CC1	.	.	14µM*	.	.
COc1ccc(Cc2nnc(N/N=C/c3ccc(O)cc3O)[nH]c2=O)cc1OC	?	32µM*	-7%	-21%	-25
Cc1ccc(C(C(=O)NC(C)(C)C)N(Cc2cccnc2)C(=O)C(=O)NC2CCCCC2)o1 (centres undefined)	.	.	-11%	.	.
O=C(CSc1nnc(-c2cccnc2)n1Cc1ccco1)c1ccc(Br)cc1	13%	28µM*	-19%	-5%	?
COC(=O)c1cnn(-c2ccc(C(=O)Nc3ccc(C(C)=O)cc3)cc2)c1N	0%[46 µM]	.	.	.	.
Cc1ccc([N+](=O)[O-])cc1N=C(c1cccc(Br)c1)N1CCOCC1	-8%	0%	-1%	-9%	-6
Cc1cccc(NC(=O)Cn2cccc2)c1	-11%	-5%	1%	2%	19
COc1ccc(-n2c(C)cc(-c3csc(NC(=O)c4ccc(S(=O)(=O)N(C)C)cc4)n3)c2C)cc1	?	-4%	2.2µM*	-2%	10
COc1cc(/C=C/C(=O)c2cccs2)cc(OC)c1OC	.	28µM*	10µM*	-2%	.
O=c1[nH]c(=S)c2ncn(-c3ccccc3)c2[nH]1	.	.	25µM*	.	.
Cc1ccc(NC(=O)CSCC(=O)N2c3ccccc3CCc3ccccc32)cc1	0%	-12%	3.2µM*	-1%	5
CC1(C)CC(=O)C(N=Nc2cc(Cl)c(Cl)c(Cl)c2)=C(O)C1	11%	-8%	5µM*	-7%	18
CC1CCC(NC(=O)c2ccc3c(c2)N(Cc2ccccc2F)C(=O)c2ccccc2S3)CC1 (centres undefined)	2%[46 µM]	.	.	.	.
NC(=O)COc1ccc(/C=N/NS(=O)(=O)c2ccccc2)cc1	.	.	-7%	.	.
O=C(/C=C(\c1ccc(Cl)cc1)n1cncn1)c1ccc(Cl)cc1	?	-24%	2.2µM*	-3%	-18
C/C(N)=C(/C#N)C(=O)CSc1nc2ccccc2c(=O)n1Cc1ccc(F)cc1	17%[46 µM]	.	0%	.	.
CCCCNCc1cc(OC)c(OCC(N)=O)cc1Br	?	-17%	3%	1%	-100*
